High-throughput results from PubChem.
The list is not random: actives were taken first. Their share in the collection is about 5.7%.
Nrf2 block: Nrf2 qHTS screen for inhibitors; A549 ARE-Fluc reporter, luciferase luminescence, 18-24 h; AID 504444, 2011; 360,000 compounds, 2.1% hits; Potency, µM (highest dose often 46 µM), for the others: top-dose activity change, negative = inhibition, actives largely listed as inhibitors; further: potency means the concentration at half of the fitted maximal effect; nearly all actives have a fitted effect of over 60% in size
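Nrf2 function is reported as luminescence of an ARE-controlled luciferase in A549 cells. Compounds were tested at several concentrations, and a CellTiter-Fluor read on the same wells flagged cytotoxicity.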
Giardia killer: Small Molecules that selectively kill Giardia lamblia: qHTS. activity change, % at 7.66 µM, hits read low. 340,000 compounds, 0.15% hits. Giardia lamblia trophozoite viability. AID 540267, 2011; in the data active means activity change below about -80%; inconclusive means between about -30% and that limit;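 further: parasites exposed to compound for two days anaerobically before the ATP read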
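Killing of trophozoites was scored by loss of ATP luminescence after a 48 hrs anaerobic exposure to compounds at 37 deg C, using 100 cells per well.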
PI4K2A block: qHTS for small molecular inhibitors of PI4K2A; Phosphatidylinositol 4-kinase type 2-alpha (Homo sapiens), Q9BTU6; purified PI4K2A, ADP-Glo luminescence, 1 h; hits give low values; activity change, negative = inhibition, % at 76.9 µM; 420,000 compounds, 0.13% hits; in the data active means activity change below about -50%; inconclusive means mostly about -30% to -49%;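 further: -100% = wells without enzyme as full effect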
Target sequence (Q9BTU6 whole entry, looked up): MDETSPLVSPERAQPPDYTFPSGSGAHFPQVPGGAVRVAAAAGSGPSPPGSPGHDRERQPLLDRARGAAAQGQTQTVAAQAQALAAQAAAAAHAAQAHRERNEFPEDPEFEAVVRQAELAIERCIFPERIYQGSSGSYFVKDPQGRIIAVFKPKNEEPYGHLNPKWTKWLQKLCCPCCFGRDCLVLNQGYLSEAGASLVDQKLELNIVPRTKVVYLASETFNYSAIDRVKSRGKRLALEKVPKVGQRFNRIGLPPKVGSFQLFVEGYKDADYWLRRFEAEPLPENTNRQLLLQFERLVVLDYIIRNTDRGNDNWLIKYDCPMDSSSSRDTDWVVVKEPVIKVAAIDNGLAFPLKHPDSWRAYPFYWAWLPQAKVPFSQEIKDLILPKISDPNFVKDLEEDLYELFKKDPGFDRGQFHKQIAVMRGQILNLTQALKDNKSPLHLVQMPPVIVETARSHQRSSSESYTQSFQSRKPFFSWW
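ADP-Glo luminescence measured ADP generated by PI4K2A enzyme (4 ug/mL before mixing) with 1.2 mM PI substrate (pre-mix) and 300 microM ATP (pre-mix). Tris pH7.5 buffer with MgCl2, Triton X-100; 1 h reaction at ambient temperature.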
KB-V1 cytotox: qHTS assay for MDR1-selective chemotherapeutics: Primary screen using the drug-selected MDR subline cells KB-V1 | KB-V1 MDR cells viability, CellTiter-Glo, 72 h | Potency, µM (highest dose often 46.1 µM), hits mostly cytotoxic | 400,000 compounds, 3.4% hits | AID 1347076, 2019; further: potency means the concentration at half of the fitted maximal effect; nearly all actives have a fitted effect of over 60% in size
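KB-V1 cells (P-gp-expressing MDR subline of KB-3-1) in phenol-red-free DMEM with 10% FBS were exposed to library compounds over a concentration series for 72 h at 37 degrees C. Viability read by CellTiter-Glo luminescence; concentration-effect curves fitted after normalization.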
A549 tox-1: Nrf2 qHTS screen for inhibitors: counterscreen for cytotoxicity | AID 504648, 2011 | A549 ARE-Fluc cells, CellTiter-Fluor viability, 18-24 h | Potency, µM (series often up to 46 µM), for the others: top-dose activity change, negative = cytotoxicity, usual class: inhibitors | 390,000 compounds, 0.16% hits; further: potency means the concentration at half of the fitted maximal effect
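A549 ARE_Fluc cells in 5% FBS OPTI-MEM were exposed to compounds in concentration-response for 18-24 h at 37 deg C. Viability was read by CellTiter-Fluor fluorescence (Ex 405/Em 525) after 30 min, before the luciferase read.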
KB-3-1 cytotox: qHTS assay for MDR1-selective chemotherapeutics: Primary screen using the parental adenocarcinoma cell KB-3-1; KB-3-1 viability, CellTiter-Glo ATP luminescence, 72 h; Potency, µM (doses to about 46.1 µM), actives largely listed as cytotoxic; 400,000 compounds, 1.4% hits; AID 1347075, 2019; further: potency means the concentration at half of the fitted maximal effect; nearly all actives have a fitted effect of over 60% in size
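Cells are dispensed, compounds pinned in, plates held at 37 °C for 72 h, then CellTiter-Glo is added and luminescence read after 10 minutes. Cell line: parental KB-3-1 in phenol-red-free DMEM, 10% FBS.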
FLuc counter 3: Nrf2 qHTS screen for inhibitors: Purified Fluc Biochemical Counterscreen for Hit Validation. shares compounds with Nrf2 block. purified firefly luciferase, luminescence inhibition. Potency, µM (highest dose often 57.5 µM), inactives show top-dose activity change, negative = inhibition, hits mostly inhibitors. 1,400 compounds, 4% hits. AID 720522, 2013; further: potency means the concentration at half of the fitted maximal effect; nearly all actives have a fitted effect of over 65% in size
A549 tox-2: Nrf2 qHTS screen for inhibitors: A549 ARE-Fluc Cytotoxicity Counterscreen for Hit Validation | shares compounds with Nrf2 block | A549 ARE-Fluc cells, cytotoxicity counterscreen | Potency, µM (highest dose often 46.1 µM), without a hit: at the highest dose activity change, negative = cytotoxicity, actives largely listed as inhibitors | 1,400 compounds, 2% hits;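 further: potency means the concentration at half of the fitted maximal effect; cells exposed to compounds for 18 to 24 hours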
Nrf2 ARE inh: Nrf2 qHTS screen for inhibitors: Nrf2 A549 ARE-Fluc Confirmation Assay for Hit Validation. 1,400 compounds, 74% hits. shares compounds with Nrf2 block. Potency, µM (series often up to 46.1 µM), inactives show top-dose activity change, negative = inhibition, most hits filed as inhibitors. A549 ARE-firefly luciferase reporter, luminescence; further: potency means the concentration at half of the fitted maximal effect; nearly all actives have a fitted effect of over 65% in size
Numbers without * were called inactive; i = inactive; u = inconclusive; x = no result given. Unless noted, the call rests on the fitted dose curve; in most records, active means well fitted curve in the direction sought with a large enough effect; inconclusive means small, poorly fitted or top-dose-only effect, or another doubt; inactive means no such curve, though single readings can be large; an effect the other way counts as inactive or inconclusive. Unless noted, on the % scale 0 is the no-effect control and ±100 the full control effect.

SMILES	Nrf2 block	Giardia killer	PI4K2A block	KB-V1 cytotox	A549 tox-1	KB-3-1 cytotox	FLuc counter 3	A549 tox-2	Nrf2 ARE inh
Cc1ccc([C@H](C)NC(=O)C2=C(N)N(S(=O)(=O)c3ccc(C)cc3)C(C(=O)c3ccccc3)C2c2ccccc2Cl)cc1 (some centres undefined)	x	x	-3	x	x	x	x	x	x
O=C(Nc1ccc(S(=O)(=O)Nc2ccc(F)cc2)cc1)c1ccc(CN2CCOCC2)cc1	3.7µM*	16	-3	u	-18%	3.7µM*	-4%	-8%	x
COc1ccc(NC(=O)CSc2nc(-c3ccco3)cc(C(F)(F)F)n2)cc1Cl	7.3µM*	x	-2	x	-10%	x	-1%	-5%	21µM*
O=C(Nc1ccc(F)cc1F)c1ccc(-n2cnc3cccnc32)cc1	-8%	x	-7	u	-1%	u	x	x	x
COc1ccc(Cn2cc(CN3[C@@H](CC(C)C)COc4cccc(F)c4S3(=O)=O)nn2)cc1	x	x	2	x	x	x	x	x	x
COc1ccc(-c2c(-c3ccc4c(c3)OCO4)noc2C)cn1	0%	-2	-3	u	9%	u	x	x	x
Cc1c(N)cc[n+](CC(=O)c2ccccc2)c1C	4.1µM*	-21	-1	u	-17%	5.2µM*	0%	-9%	15µM*
Cn1c2c(c(=O)[nH]c1=O)C(c1cccc(O)c1)C1=C(N2)c2ccccc2C1=O (centres undefined)	8.2µM*	12	2	i	-25%	16µM*	-25%	u	4.6µM*
COc1ccc(NC(=O)c2ccccc2)cc1NS(=O)(=O)c1ccc(F)cc1	-9%	1	-6	i	15%	i	x	x	x
CCNC(=O)CC1C(=O)N(c2ccc(C)cc2)C(=O)N1Cc1ccc(C)cc1 (centres undefined)	-1%	x	0	i	-1%	i	x	x	x
O=C(Cc1ccc(OCCc2ccccc2)cc1)NO	x	x	x	u	x	i	x	x	x
O=C(/C=C/c1ccco1)Nc1nc(-c2ccccn2)cs1	u	-4	u	i	-6%	i	x	x	x
CCCC(=O)NC(c1ccccc1OC)c1ccc2cccnc2c1O (centres undefined)	7.3µM*	-4	4	u	u	u	1%	-14%	9.2µM*
O=S(=O)(N/N=C1/CC(c2ccccc2)Oc2ccccc21)c1ccc(Br)cc1 (centres undefined)	8.2µM*	-9	5	23µM*	u	18µM*	u	-7%	x
COc1ccc(NC(=O)c2cc(S(=O)(=O)N3CCCC3)cn2C)cc1Cl	3.7µM*	2	-1	u	-7%	i	-16%	1%	16%
Cc1cccc(NC(=O)C(C)C(=O)c2ccccc2)c1 (centres undefined)	12%	25	-5	i	0%	i	x	x	x
COc1ccc(NC(=O)NC(C)(C(F)(F)F)C(F)(F)F)cc1	14%	-17	1	i	3%	i	x	x	x
Cc1nc2ccccc2n1Cc1ccc(Br)cc1	u	-14	-1	u	1%	u	-21%	3%	u
COc1ccc(N=Nc2c(C)n[nH]c2C)cc1	1%	11	-4	u	-2%	u	x	x	x
Cc1cccc(C(=O)Nc2ccc3oc(-c4ccncc4)nc3c2)c1	9.2µM*	x	0	x	-2%	x	-18%	-5%	1.5µM*
C/C(=N\NC(=O)c1cc(-c2cccs2)nc2ccccc12)c1ccccn1	2.1µM*	-5	5	i	u	u	9.5µM*	-23%	1.8µM*
CCC(=O)N1CCc2cc(Br)c(S(=O)(=O)N3CCC(C(=O)NCCCOC(C)C)CC3)cc21	x	x	-2	x	x	x	x	x	x
CCN(CC)S(=O)(=O)c1cccc(NC(=O)CNc2cccc(S(=O)(=O)N3CCOCC3)c2)c1	1.3µM*	0	-5	21µM*	u	1.3µM*	2%	-17%	2.1µM*
COc1ccc(NCc2n[nH]c(=O)c3ccccc23)cc1	-27%	3	4	i	-1%	i	x	x	x
Cc1cc(NC(=O)CSc2nc(C(C)(C)C)nc3ccccc23)no1	1%	2	8	u	2%	i	x	x	x
SMILES	Nrf2 block	Giardia killer	PI4K2A block	KB-V1 cytotox	A549 tox-1	KB-3-1 cytotox	FLuc counter 3	A549 tox-2	Nrf2 ARE inh
Cc1ccc(-n2c(-c3ccccc3)c[n+]3c2CCC3)cc1	5.8µM*	-8	16	u	u	3.7µM*	0%	-6%	6.5µM*
CC1CCc2nc(-c3cc4ccc(O)cc4oc3=O)sc2C1 (centres undefined)	2.3µM*	-11	x	i	u	u	0.038µM*	191%	18µM*
CC(C)(C)c1ccc(S(=O)(=O)N2CCCC(C(=O)NCc3cccs3)C2)cc1 (centres undefined)	x	x	-2	x	x	x	x	x	x
CC1=[N+](C)c2c(ccc3cccnc23)C1(C)C	2.1µM*	15	-21	u	u	10µM*	-8%	-2%	2.6µM*
Cc1ccc(NS(=O)(=O)c2ccc(C(=O)NC3CCN(Cc4ccccc4)CC3)cc2)cc1	5.8µM*	-13	3	x	u	x	2%	-24%	7.3µM*
O=C(C[n+]1cccc(Br)c1)c1ccc(O)c(O)c1	x	x	x	i	x	u	x	x	x
CCOC(=O)c1sc(NC(=O)c2cc(-c3ccccc3)nc3ccccc23)c(C#N)c1C	4.6µM*	15	1	u	u	15µM*	11µM*	u	6.5µM*
Nc1nc(Cl)nc2c1ncn2[C@H]1C[C@H](O)[C@@H](CO)O1	0.013µM*	u	2	u	2%	u	-11%	1%	5.8µM*
COc1cccc(Cn2c(NCc3ccco3)nc3c2c(=O)n(C)c(=O)n3C)c1	8.2µM*	-18	1	u	u	u	-1%	-9%	6.5µM*
